From PubChem BioAssay
Active and inactive are the calls of the source.

Legend:
Albumin (Bos taurus) = Albumin (Bos taurus) (UniProt P02769); assay: compounds binding labelled BSA control protein – biochemical, small-molecule microarray, Alexa647 label, 635/667 nm fluorescence, artefact control for SMM control protein annotation, profiling panel (AID 1118); conditions: BSA-A647 binding, fluorescence 635 nm, higher = more signal;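 note: score merges 667 nm emission intensity and signal-to-noise per printed compound spot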
[1] = probe aXIP binding to arrayed compounds – biochemical, NeuroSMM set, 635/667 nm fluorescence, primary screen (AID 1119); conditions: small-molecule microarray, higher = more signal, called active from +8 up or from −8 down;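 note: probe is the protein aXip251-270 applied at 1 µg/mL to compound-printed slides; binding of probe to printed compounds measured as 667 nm fluorescence plus signal to noise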
[2] = probe aNOTCH3 binding on compound microarray – biochemical, small-molecule microarray, 635/667 nm fluorescence, primary screen (AID 1120); conditions: higher = more signal;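 note: probe is a biotin-tagged antibody raised against NOTCH3 rather than NOTCH3 protein; score merges spot fluorescence near 667 nm with spot signal to noise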
[3] = probe aNOTCH2 binding on compound microarray – biochemical, small-molecule microarray, 635/667 nm fluorescence, primary screen (AID 1121); conditions: higher = more signal;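 note: score merges feature fluorescence read at 667 nm with its signal to noise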
[4] = biological target: Carbonic anhydrase 2 (Homo sapiens) (UniProt P00918); assay: compounds binding carbonic anhydrase 2 – biochemical, small-molecule microarray, Alexa647-labelled CAII, profiling panel (AID 1122); conditions: CAII-A647 binding fluorescence, higher = more signal
[5] = COS7 lysate on small-molecule microarray, probe aHis, 635 nm (AID 1123); conditions: COS7 cell lysate, fluorescence, higher = more signal;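 note: z-score combines 667nm fluorescence intensity with signal-to-noise per printed compound spot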
[6] = probe aLAP1 signal on lysate-treated microarray – cell lysate, small-molecule microarray, COS7 lysate, primary screen (AID 1124); conditions: probe aLAP1, fluorescence, higher = more signal;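 note: lysate comes from COS7 cells expressing LAP1 and is applied at 0.3 µg/mL; score merges spot fluorescence near 667 nm with signal-to-noise over triplicate slides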
Sam68 (KHDRBS1) = assay: compounds binding KHDRBS1 protein – biochemical, small-molecule microarray, 635 nm fluorescence, primary screen (AID 1125); conditions: higher = more signal;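 note: score merges 667 nm channel intensity with signal to noise over triplicate slides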
[7] = tested on: Chordin-like protein 2 (CHRDL2); assay: compounds binding chordin-like 2 – biochemical, small-molecule microarray, 635 nm fluorescence, primary screen (AID 1126); conditions: fluorescence 635 nm, higher = more signal;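 note: printed compound slides probed with Chrdl2 protein at 4 µg/mL for 1 h at 4 C; score merges 667 nm emission intensity with signal to noise over three replicate slides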
[8] = biological target: Concanavalin-A (Canavalia ensiformis) (UniProt P02866); assay: compounds binding concanavalin A lectin – biochemical, small-molecule microarray, Alexa647 label, 635 nm, artefact control for SMM control protein annotation, primary screen (AID 1127); conditions: ConA-A647 binding fluorescence, higher = more signal;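 note: z combines 667 nm emission intensity with signal-to-noise across three replicate slides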
[9] = compounds binding Alexa647 anti-His antibody – biochemical, small-molecule microarray, 635 nm fluorescence, artefact control for SMM control protein annotation, primary screen (AID 1128); conditions: higher = more signal;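 note: score merges feature fluorescence with signal-to-noise for each printed compound spot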
[10] = tested on: Human papillomavirus type 1a E7 protein (residues 1-88); assay: HPV1a E7 small-molecule binders, primary screen, biochemical, small-molecule microarray, residues 1-88, 635 nm (AID 1129); conditions: small-molecule microarray binding, fluorescence 635 nm; higher = more signal
[11] = biological target: Focal adhesion kinase 1 (Homo sapiens) (UniProt Q05397); assay: PTK2 protein binding on printed compound slides – biochemical, small-molecule microarray, 635/667 nm fluorescence, BSA, DTT, primary screen (AID 1130); conditions: 635 nm fluorescence, higher = more signal;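 note: composite of spot emission at 667 nm and signal to noise over triplicate slides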
[12] = tested on: Fibrinogen (Alexa647-labelled); assay: Alexa647-fibrinogen binding to printed small molecules – biochemical, small-molecule microarray, 635/667 nm fluorescence, artefact control for SMM control-protein annotation, profiling panel (AID 1131); conditions: fibrinogen-A647 binding fluorescence, higher = more signal;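 note: z-score merges 667 nm fluorescence with per-spot signal-to-noise over triplicate slides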
[13] = biological target: Follistatin (Homo sapiens) (UniProt P19883); assay: FST protein binding to printed compounds – biochemical, small-molecule microarray, 635/667 nm fluorescence, primary screen (AID 1132); conditions: 635 nm fluorescence, higher = more signal
[14] = biological target: Fibroblast growth factor 2 (Homo sapiens) (UniProt P09038); assay: basic fibroblast growth factor binding to printed compounds – biochemical, small-molecule microarray, 635/667 nm fluorescence, primary screen (AID 1133); conditions: FGF2, fluorescence 635/667, higher = more signal
[15] = JC-1 mitochondrial potential readout, lung cancer cells – cell-based, A549, JC-1 fluorescence, basal, 24 h, 100 nL, profiling panel (AID 1138); conditions: higher = more signal;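 note: A549 lung adenocarcinoma cells under basal conditions with no added stimulus; test concentration not given here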
Lefty1 = Lefty1 protein binding to printed compounds – biochemical, small-molecule microarray, 635/667 nm fluorescence, primary screen (AID 1139); conditions: fluorescence 635/667, higher = more signal
[16] = tested on: wheat germ agglutinin (Triticum aestivum), Alexa647-labelled; assay: Alexa647-WGA lectin binding to printed small molecules – biochemical, small-molecule microarray, 635/667 nm fluorescence, artefact control for SMM control-protein annotation, profiling panel (AID 1140); conditions: WGA-A647 binding, 635 nm fluorescence, higher = more signal;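 note: score merges 667 nm feature emission with signal to noise over triplicate slides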
[17] = biological target: Luciferin 4-monooxygenase (Photinus pyralis) (UniProt P08659); assay: inhibition of purified Photinus pyralis luciferase – biochemical, luminescence, purified enzyme, 2006 set, primary screen (AID 1141); conditions: purified firefly luciferase, SteadyGlo luminescence, 30 min; higher = more signal, called active from +8 up or from −8 down;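 note: cell-free assay with purified firefly luciferase at 100 ng per well in PBS; test concentration not given here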
Luciferin 4-monooxygenase (Photinus pyralis), sequence (P08659 whole entry, looked up): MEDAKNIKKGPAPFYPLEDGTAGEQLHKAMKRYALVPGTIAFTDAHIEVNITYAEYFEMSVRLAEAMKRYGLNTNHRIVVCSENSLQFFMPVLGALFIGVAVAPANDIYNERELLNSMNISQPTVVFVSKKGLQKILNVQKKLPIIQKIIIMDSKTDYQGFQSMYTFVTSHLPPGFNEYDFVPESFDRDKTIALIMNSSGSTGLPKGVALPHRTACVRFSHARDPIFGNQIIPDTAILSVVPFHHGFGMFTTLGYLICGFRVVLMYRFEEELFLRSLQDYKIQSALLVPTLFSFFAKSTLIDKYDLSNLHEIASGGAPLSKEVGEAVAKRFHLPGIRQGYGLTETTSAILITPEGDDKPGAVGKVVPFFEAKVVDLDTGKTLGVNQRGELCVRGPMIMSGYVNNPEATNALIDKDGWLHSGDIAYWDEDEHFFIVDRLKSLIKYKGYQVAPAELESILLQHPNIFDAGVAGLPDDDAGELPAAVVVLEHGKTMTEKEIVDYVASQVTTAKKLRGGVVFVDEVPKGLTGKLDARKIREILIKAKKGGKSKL

Concanavalin-A (Canavalia ensiformis), sequence (P02866 whole entry, looked up): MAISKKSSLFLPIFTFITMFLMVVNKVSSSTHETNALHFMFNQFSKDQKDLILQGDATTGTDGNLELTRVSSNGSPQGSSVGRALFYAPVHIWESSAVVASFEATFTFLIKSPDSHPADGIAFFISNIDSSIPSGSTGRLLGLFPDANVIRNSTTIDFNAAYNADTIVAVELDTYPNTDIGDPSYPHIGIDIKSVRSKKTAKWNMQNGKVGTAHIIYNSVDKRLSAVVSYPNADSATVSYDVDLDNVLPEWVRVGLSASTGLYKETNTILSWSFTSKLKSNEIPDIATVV
Fibroblast growth factor 2 (Homo sapiens), sequence (P09038 whole entry, looked up): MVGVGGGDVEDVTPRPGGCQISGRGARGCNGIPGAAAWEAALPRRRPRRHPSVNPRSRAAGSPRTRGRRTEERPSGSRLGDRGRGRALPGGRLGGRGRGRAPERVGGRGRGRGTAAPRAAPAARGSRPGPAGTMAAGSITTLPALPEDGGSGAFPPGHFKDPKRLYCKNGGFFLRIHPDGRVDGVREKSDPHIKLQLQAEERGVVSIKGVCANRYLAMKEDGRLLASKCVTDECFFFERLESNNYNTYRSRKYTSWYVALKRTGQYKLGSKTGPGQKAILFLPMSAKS
Focal adhesion kinase 1 (Homo sapiens), sequence (Q05397 whole entry, looked up): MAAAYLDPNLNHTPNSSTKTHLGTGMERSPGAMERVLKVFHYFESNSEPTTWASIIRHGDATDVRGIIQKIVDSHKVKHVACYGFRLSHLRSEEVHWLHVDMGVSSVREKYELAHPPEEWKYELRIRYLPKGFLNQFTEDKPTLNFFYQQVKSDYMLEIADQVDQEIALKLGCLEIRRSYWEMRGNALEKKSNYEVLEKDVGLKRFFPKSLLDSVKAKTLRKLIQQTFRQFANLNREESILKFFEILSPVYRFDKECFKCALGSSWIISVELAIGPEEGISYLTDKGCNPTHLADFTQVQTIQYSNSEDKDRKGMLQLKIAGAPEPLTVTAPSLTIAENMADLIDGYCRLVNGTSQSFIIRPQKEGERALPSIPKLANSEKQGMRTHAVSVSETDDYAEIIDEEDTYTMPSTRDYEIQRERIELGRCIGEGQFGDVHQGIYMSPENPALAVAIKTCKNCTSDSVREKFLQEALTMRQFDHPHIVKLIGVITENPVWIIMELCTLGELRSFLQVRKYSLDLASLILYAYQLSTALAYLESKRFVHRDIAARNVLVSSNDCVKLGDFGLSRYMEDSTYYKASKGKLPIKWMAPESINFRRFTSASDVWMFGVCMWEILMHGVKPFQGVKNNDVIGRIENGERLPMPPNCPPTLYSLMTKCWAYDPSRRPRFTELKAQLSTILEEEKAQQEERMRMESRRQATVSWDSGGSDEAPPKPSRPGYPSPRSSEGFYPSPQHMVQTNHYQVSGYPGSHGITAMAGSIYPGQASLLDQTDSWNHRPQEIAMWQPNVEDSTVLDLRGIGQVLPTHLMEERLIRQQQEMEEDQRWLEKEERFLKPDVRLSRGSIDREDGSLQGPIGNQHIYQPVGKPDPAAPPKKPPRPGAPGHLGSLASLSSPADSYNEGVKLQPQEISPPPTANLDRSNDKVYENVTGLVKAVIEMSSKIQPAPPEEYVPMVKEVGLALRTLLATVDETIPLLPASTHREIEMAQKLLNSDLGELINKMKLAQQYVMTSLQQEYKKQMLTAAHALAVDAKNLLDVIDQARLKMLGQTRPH
Albumin (Bos taurus), sequence (P02769 whole entry, looked up): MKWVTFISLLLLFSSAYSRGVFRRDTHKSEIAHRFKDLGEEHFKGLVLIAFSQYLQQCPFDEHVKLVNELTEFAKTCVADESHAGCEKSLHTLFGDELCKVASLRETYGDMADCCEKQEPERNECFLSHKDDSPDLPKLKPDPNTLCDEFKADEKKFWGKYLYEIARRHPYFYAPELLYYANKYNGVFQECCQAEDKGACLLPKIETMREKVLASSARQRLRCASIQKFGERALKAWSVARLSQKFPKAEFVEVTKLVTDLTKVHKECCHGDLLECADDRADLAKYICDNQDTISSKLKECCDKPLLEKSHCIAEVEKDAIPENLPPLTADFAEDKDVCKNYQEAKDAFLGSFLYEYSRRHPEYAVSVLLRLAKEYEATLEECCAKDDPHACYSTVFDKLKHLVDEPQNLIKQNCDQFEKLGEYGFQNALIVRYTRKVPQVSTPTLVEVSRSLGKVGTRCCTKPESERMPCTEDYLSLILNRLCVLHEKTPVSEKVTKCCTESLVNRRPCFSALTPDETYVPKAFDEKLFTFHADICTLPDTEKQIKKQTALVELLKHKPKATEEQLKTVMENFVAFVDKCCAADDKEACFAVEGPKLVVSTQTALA
Follistatin (Homo sapiens), sequence (P19883 whole entry, looked up): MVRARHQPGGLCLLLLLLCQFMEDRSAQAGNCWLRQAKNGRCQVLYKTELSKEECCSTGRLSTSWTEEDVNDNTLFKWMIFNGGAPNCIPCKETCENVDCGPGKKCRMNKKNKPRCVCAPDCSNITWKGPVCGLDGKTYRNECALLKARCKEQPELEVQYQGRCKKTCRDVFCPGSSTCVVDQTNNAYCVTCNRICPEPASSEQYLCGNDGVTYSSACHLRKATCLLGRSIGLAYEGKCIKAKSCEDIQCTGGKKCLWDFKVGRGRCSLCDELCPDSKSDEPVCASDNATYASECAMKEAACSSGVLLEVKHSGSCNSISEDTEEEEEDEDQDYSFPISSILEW

Compound	composite z-score (Albumin (Bos taurus))	composite Z-score [1]	composite z-score [2]	composite z-score [3]	composite z-score [4]	composite z-score [5]	composite z-score [6]	composite z-score (Sam68 (KHDRBS1))	composite z-score [7]	composite z-score [8]	composite z-score [9]	composite z-score [10]	composite z-score [11]	composite z-score [12]	composite z-score [13]	composite z-score [14]	z-score [15]	composite z-score (Lefty1)	composite z-score [16]	z-score [17]
COC(=O)c1c2oc(c1C(=O)OC)C(=O)N[C@@H](C(C)C)Cn1nncc1C1(CCCCC1)NC(=O)N[C@H](CO)CC2	0.543	0.559 (inactive)	-0.126	-0.131	0.86	0.942	-0.162	-0.0929	-0.573	0.77	-0.614	-0.622	0.195	-1.26	-0.238	0.0484	2.33	0.0278	-0.719	-1.25 (inactive)
CCOC(=O)C[C@H]1[C@H](OC(=O)Cc2ccc3c(c2)OCO3)[C@@H](NC(=O)c2ccc3ccccc3c2)c2cc(OCCCO)ccc2N1C(=O)c1ccc2ccccc2n1	0.661	-0.102 (inactive)	0.0349	-0.0523	0.371	0.77	0.562	0.826	-0.318	0.356	0.0303	0.731	-0.339	0.774	0.197	0.334	2.55	0.37	1.06	-1.25 (inactive)
COc1ccc([Si](C)(C)[C@H]2[C@H](CCO)O[C@@]3(C(=O)N(Cc4ccc(N5C(=O)c6cccc7cccc5c67)cc4)c4ccccc43)[C@@H]2C)cc1	0.258	0.466 (inactive)	-0.214	-0.123	0.346	0.249	0.0741	-0.465	-1.06	0.609	0.21	-0.141	-0.266	0.193	-0.771	-0.611	1.9	-0.255	0.796	-0.558 (inactive)
C=C(CCCC)/C(=C/C[C@H](OC(=O)c1ccncc1)c1ccc(CO)o1)c1cnc2ccccc2c1	0.295	-0.0961 (inactive)	0.227	-0.0942	0.84	0.368	0.0647	1.3	0.699	1.04	0.475	1.18	0.291	0.0311	1.38	0.722	1.45	1.38	1.28	-2.94 (inactive)
C=C(C(=O)CC[C@H](OC(C)=O)c1ccc(CO)o1)C(C)C	-0.348	0.481 (inactive)	-0.0264	-0.0795	0.614	0.297	0.629	0.596	-0.413	-0.0824	-0.361	-0.0631	0.384	0.4	0.853	1.01	0.191	0.299	-0.432	-2.12 (inactive)
